Experimental data: PubChem BioAssay AID1159580 (chemical genetic matrix, 2015)
Values joined by “and” are separate entries in the source; they are usually repeats but may differ in a detail not shown here. Identical values can stand only once. Screen size: about 5,500 compounds; about 2,000 (36%) were called active. Another 18% or so got no clear call; they are omitted. No stated cut-off is given here; in the data, active means normalized growth mostly below about 0.91 (no sharp cut-off); inconclusive means no clear call, values can overlap the other calls; inactive means mostly above about 0.92. This is one part of the list.

Experiment: chemical genetic growth profiling, strain panel (AID 1159580);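 further: tested at 20 µM; growth read once vehicle control cultures reached saturation at 30 °C; 1 = growth at the plate median or of vehicle wells; lower values mean less growth of the strain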
Conditions: S. cerevisiae deletion strains, growth OD

Measured: normalized growth

C[C@@H]1O[C@@H](O[C@H]2C[C@@H](O)[C@]3(CO)C4C(CC[C@]3(O)C2)[C@@]2(O)CC[C@H](C3=CC(=O)OC3)[C@@]2(C)C[C@H]4O)[C@H](O)[C@H](O)[C@H]1O (some centres not stated)
inactive: locus YAL021C, strain ccr4, active compounds read low 1.01 | locus YAL026C, strain drs2, active compounds read low 1.02 | locus YAL030W, strain snc1, active compounds read low 1.03 | locus YBL061C, strain skt5, active compounds read low 1.02 | locus YBR009C, strain hhf1, active compounds read low 1.04 | locus YBR021W, strain FUR4, active compounds read low 1.05 | locus YBR023C, strain chs3, active compounds read low 1.03 | locus YBR171W, strain sec66, active compounds read low 1.04 | locus YBR229C, strain ROT2, active compounds read low 1.02 | locus YBR231C, strain swc5, active compounds read low 1.01 | locus YBR279W, strain paf1, active compounds read low 1.02 | locus YCL011C, strain gbp2, active compounds read low 1.02 | locus YCL016C, strain dcc1, active compounds read low 1.04 | locus YCL029C, strain bik1, active compounds read low 0.99 | locus YCL061C, strain MRC1, active compounds read low 1.01 | locus YCL069W, strain vba3, active compounds read low 1.03 | locus YCR088W, strain abp1, active compounds read low 1.02 | locus YDL005C, strain med2, active compounds read low 1.02 | locus YDL035C, strain GPR1, active compounds read low 1.05 | locus YDL040C, strain nat1, active compounds read low 1.02 | locus YDL074C, strain BRE1, active compounds read low 1.04 | locus YDL101C, strain DUN1, active compounds read low 1.02 | locus YDL185W, strain tfp1, active compounds read low 1 | locus YDL192W, strain arf1, active compounds read low 0.994 | locus YDR001C, strain nth1, active compounds read low 1.02 | locus YDR069C, strain doa4, active compounds read low 0.997 | locus YDR101C, strain arx1, active compounds read low 0.994 | locus YDR137W, strain rgp1, active compounds read low 1.02 | locus YDR159W, strain sac3, active compounds read low 1 | locus YDR162C, strain NBP2, active compounds read low 1.03 | locus YDR195W, strain ref2 1.01 | locus YDR297W, strain sur2, active compounds read low 1.02 | locus YDR318W, strain mcm21, active compounds read low 0.998 | locus YDR334W, strain swr1, active compounds read low 1.03 | locus YDR335W, strain msn5, active compounds read low 1.03 | locus YDR388W, active compounds read low 0.992 | locus YDR392W, strain spt3, active compounds read low 0.981 | locus YDR502C, strain sam2, active compounds read low 0.989 | locus YEL003W, strain gim4, active compounds read low 1.03 | locus YEL037C, strain rad23, active compounds read low 1.03 | locus YEL061C, strain CIN8 (second series), active compounds read low 1.03 | locus YEL061C, strain CIN8, active compounds read low 1.02 | locus YER015W, strain faa2, active compounds read low 1.02 | locus YER016W, strain bim1, active compounds read low 1.01 | locus YER110C, active compounds read low 0.985 | locus YER111C, strain swi4, active compounds read low 1.02 | locus YER155C, strain BEM2 (second series), active compounds read low 1.01 | locus YER155C, strain BEM2, active compounds read low 1.01 | locus YER167W, strain BCK2, active compounds read low 1.03 | locus YFR010W, strain ubp6, active compounds read low 1.03 | locus YGL078C, strain dbp3, active compounds read low 0.992 | locus YGL086W, strain mad1, active compounds read low 0.996 | locus YGL167C, strain pmr1, active compounds read low 1.03 | locus YGL173C, strain kem1, active compounds read low 1.02 | locus YGL227W, strain vid30, active compounds read low 1.03 | locus YGL240W, strain doc1, active compounds read low 0.997 | locus YGL248W, strain PDE1, active compounds read low 1.02 | locus YGL253W, strain hxk2, active compounds read low 1.01 | locus YGR135W, strain pre9, active compounds read low 1.01 | locus YGR252W, strain gcn5, active compounds read low 0.98 | locus YHR013C, strain ard1, active compounds read low 1.04 | locus YHR027C, strain rpn1, active compounds read low 1.02 | locus YHR030C, strain SLT2, active compounds read low 1.02 | locus YHR079C, strain IRE1 (second series), active compounds read low 0.987 | locus YHR079C, strain IRE1, active compounds read low 1.02 | locus YHR094C, strain hxt1, active compounds read low 0.983 | locus YHR129C, strain ARP1, active compounds read low 1.02 | locus YHR142W, strain chs7, active compounds read low 1.04 | locus YHR200W, strain rpn10, active compounds read low 0.999 | locus YIL066C, strain RNR3, active compounds read low 1.05 | locus YIL073C, strain SPO22, active compounds read low 0.981 | locus YIL125W, strain kgd1, active compounds read low 0.994 | locus YIR030C, strain dcg1, active compounds read low 0.991 | locus YJL092W, strain hpr5, active compounds read low 1.02 | locus YJL095W, strain BCK1 (second series), active compounds read low 1.05 | locus YJL095W, strain BCK1, active compounds read low 1.03 and 1.01 | locus YJL115W, strain asf1, active compounds read low 1.03 | locus YJL129C, strain trk1, active compounds read low 1.04 | locus YJL134W, strain LCB3, active compounds read low 1.01 | locus YJL154C, strain vps35, active compounds read low 1.02 | locus YJL164C, strain tpk1, active compounds read low 1.02 | locus YJL166W, strain qcr8, active compounds read low 1.01 | locus YJL168C, strain set2, active compounds read low 0.987 | locus YJL187C, strain SWE1 (second series), active compounds read low 1.03 | locus YJL187C, strain SWE1, active compounds read low 1.02 | locus YJR043C, strain POL32, active compounds read low 1.05 | locus YJR066W, strain TOR1, active compounds read low 0.989
